Experimental data published in PubChem BioAssay (NCATS).
Records with an inconclusive call do not appear. Calls of active or inactive are those of the source. Calls follow the shape of the dose curve; as a rule, active = well fitted inhibition curve with a large enough effect; inconclusive = small, poorly fitted or top-dose-only effect; inactive = flat fitted curve, though single readings scatter.

Legend:
Test in all cases: qHTS profiling for inhibitors of Plasmodium falciparum proliferation (AID 504749); also: nearly all actives have a fitted effect of over 60% in size
CP260 = settings: P. falciparum in erythrocytes, SYBR Green DNA, 72 h; series mostly up to 12.8 µM
In short: (§1)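 P. falciparum-infected erythrocytes (0.3% parasitemia, 2.5% hematocrit) incubated with compound 72 h at 37 C, 5% CO2. Parasite DNA detected by SYBR Green after lysis, overnight at room temperature; normalised to 0.29 uM artemisinin and DMSO.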

CP262 = settings: P. falciparum in erythrocytes, SYBR Green DNA, 72 h; series mostly up to 12.8 µM
In short: as §1

CP265 = settings: P. falciparum in erythrocytes, SYBR Green DNA, 72 h; series mostly up to 12.8 µM
In short: as §1

CP266 = settings: P. falciparum in erythrocytes, SYBR Green DNA, 72 h; series mostly up to 28.7 µM
In short: as §1

CP268 = settings: P. falciparum in erythrocytes, SYBR Green DNA, 72 h; series mostly up to 12.8 µM
In short: as §1

CP269 = settings: P. falciparum in erythrocytes, SYBR Green DNA, 72 h; series mostly up to 12.8 µM
In short: as §1

CP286 = settings: P. falciparum in erythrocytes, SYBR Green DNA, 72 h; series mostly up to 12.8 µM
In short: as §1

CP291 = settings: P. falciparum in erythrocytes, SYBR Green DNA, 72 h; series mostly up to 12.8 µM
In short: as §1

CP297 = settings: P. falciparum in erythrocytes, SYBR Green DNA, 72 h; series mostly up to 12.8 µM
In short: as §1

CP305 = settings: P. falciparum in erythrocytes, SYBR Green DNA, 72 h; series mostly up to 12.8 µM
In short: as §1

CP325 = settings: P. falciparum in erythrocytes, SYBR Green DNA, 72 h; series mostly up to 12.8 µM
In short: as §1

CP329 = settings: P. falciparum in erythrocytes, SYBR Green DNA, 72 h; series mostly up to 12.8 µM
In short: as §1

CP335 = settings: P. falciparum in erythrocytes, SYBR Green DNA, 72 h; series mostly up to 12.8 µM
In short: as §1

DFO2036 = settings: P. falciparum in erythrocytes, SYBR Green DNA, 72 h; series mostly up to 12.8 µM
In short: as §1

DIV14 = settings: P. falciparum in erythrocytes, SYBR Green DNA, 72 h; series mostly up to 12.8 µM
In short: as §1

DIV17 = settings: P. falciparum in erythrocytes, SYBR Green DNA, 72 h; series mostly up to 12.8 µM
In short: as §1

DIV30 = settings: P. falciparum in erythrocytes, SYBR Green DNA, 72 h; series mostly up to 12.8 µM
In short: as §1

Dd2 = settings: P. falciparum in erythrocytes, SYBR Green DNA, 72 h; series mostly up to 12.8 µM
In short: as §1

ECU = settings: P. falciparum in erythrocytes, SYBR Green DNA, 72 h; series mostly up to 12.8 µM
In short: as §1

FAB9 = settings: P. falciparum in erythrocytes, SYBR Green DNA, 72 h; series mostly up to 12.8 µM
In short: as §1

GB4 = settings: P. falciparum in erythrocytes, SYBR Green DNA, 72 h; series mostly up to 12.8 µM
In short: as §1

HB3 = settings: P. falciparum in erythrocytes, SYBR Green DNA, 72 h; series mostly up to 12.8 µM
In short: as §1

ICS = settings: P. falciparum in erythrocytes, SYBR Green DNA, 72 h; series mostly up to 12.8 µM
In short: as §1

JCK = settings: P. falciparum in erythrocytes, SYBR Green DNA, 72 h; series mostly up to 12.8 µM
In short: as §1

P93_24 = settings: P. falciparum in erythrocytes, SYBR Green DNA, 72 h; series mostly up to 12.8 µM
In short: as §1

P94_40 = settings: P. falciparum in erythrocytes, SYBR Green DNA, 72 h; series mostly up to 12.8 µM
In short: as §1

PAD = settings: P. falciparum in erythrocytes, SYBR Green DNA, 72 h; series mostly up to 12.8 µM
In short: as §1

PC15 = settings: P. falciparum in erythrocytes, SYBR Green DNA, 72 h; series mostly up to 12.8 µM
In short: as §1

PC26 = settings: P. falciparum in erythrocytes, SYBR Green DNA, 72 h; series mostly up to 12.8 µM
In short: as §1

PC49 = settings: P. falciparum in erythrocytes, SYBR Green DNA, 72 h; series mostly up to 12.8 µM
In short: as §1

SC27B = settings: P. falciparum in erythrocytes, SYBR Green DNA, 72 h; series mostly up to 12.8 µM
In short: as §1

TAB109 = settings: P. falciparum in erythrocytes, SYBR Green DNA, 72 h; series mostly up to 12.8 µM
In short: as §1

TAB113 = settings: P. falciparum in erythrocytes, SYBR Green DNA, 72 h; series mostly up to 12.8 µM
In short: as §1

TAB165 = settings: P. falciparum in erythrocytes, SYBR Green DNA, 72 h; series mostly up to 12.8 µM
In short: as §1

W2 = settings: P. falciparum in erythrocytes, SYBR Green DNA, 72 h; series mostly up to 12.8 µM
In short: as §1

Measured: Potency

O=c1[nH]cnc2c1ncn2C1OC(CO)C(O)C1O (stereo not given)
inactive: CP260 | CP262 | CP265 | CP266 | CP268 | CP269 | CP286 | CP291 | CP297 | CP305 | CP325 | CP329 | CP335 | DFO2036 | DIV14 | DIV17 | DIV30 | Dd2 | ECU | FAB9 | GB4 | HB3 | ICS | JCK | P93_24 | P94_40 | PAD | PC15 | PC26 | PC49 | SC27B | TAB109 | TAB113 | TAB165 | W2
